PubChem BioAssay AID1159580 (chemical genetic matrix, 2015)
“And” between values parts separate entries of the source, which are not always exact repeats. Equal values may be shown once. In all, about 5,500 compounds went through this assay and about 2,000 (36%) were called active. About 18% were inconclusive and are not listed. No stated cut-off is given here; in the data, active means normalized growth mostly below about 0.91 (no sharp cut-off); inconclusive means no clear call, values can overlap the other calls; inactive means mostly above about 0.92. The list shows a part of the results.

Assay: chemical genetic growth profiling, strain panel (AID 1159580);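 further: tested at 20 µM; growth read once vehicle control cultures reached saturation at 30 °C; 1 = growth at the plate median or of vehicle wells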
Conditions: S. cerevisiae deletion strains, growth OD

Measured: normalized growth

COc1ccc2c(c1)O[C@@H]1COc3cc(OC)c(OC)cc3[C@@H]1C2=O
inactive: locus YAL021C, strain ccr4, stronger effect = lower value 0.977 | locus YBR021W, strain FUR4, stronger effect = lower value 0.897 | locus YBR171W, strain sec66, stronger effect = lower value 0.965 | locus YBR229C, strain ROT2, stronger effect = lower value 0.997 | locus YDL005C, strain med2, stronger effect = lower value 0.979 | locus YDL035C, strain GPR1, stronger effect = lower value 0.906 | locus YDL040C, strain nat1, stronger effect = lower value 0.967 | locus YDL185W, strain tfp1, stronger effect = lower value 0.935 | locus YDR001C, strain nth1, stronger effect = lower value 0.97 | locus YDR069C, strain doa4, stronger effect = lower value 1.02 | locus YDR137W, strain rgp1, stronger effect = lower value 0.995 | locus YDR150W, strain NUM1, stronger effect = lower value 0.977 | locus YDR159W, strain sac3, stronger effect = lower value 0.864 | locus YDR388W, stronger effect = lower value 0.975 | locus YEL037C, strain rad23, stronger effect = lower value 0.981 | locus YFR010W, strain ubp6, stronger effect = lower value 1.02 | locus YGL078C, strain dbp3, stronger effect = lower value 0.933 | locus YGL167C, strain pmr1, stronger effect = lower value 0.974 | locus YGL173C, strain kem1, stronger effect = lower value 0.954 | locus YGL240W, strain doc1, stronger effect = lower value 0.916 | locus YHR027C, strain rpn1, stronger effect = lower value 0.999 | locus YHR079C, strain IRE1, stronger effect = lower value 0.97 | locus YHR200W, strain rpn10, stronger effect = lower value 0.939 | locus YIL073C, strain SPO22, stronger effect = lower value 0.903 | locus YIL125W, strain kgd1, stronger effect = lower value 0.989 | locus YJL134W, strain LCB3, stronger effect = lower value 0.935 | locus YJL154C, strain vps35, stronger effect = lower value 0.982 | locus YJL168C, strain set2, stronger effect = lower value 0.978
0.547 (active) and 0.988 (inactive): locus YHR030C, strain SLT2, stronger effect = lower value
active: locus YAL026C, strain drs2, stronger effect = lower value 0.694 | locus YAL030W, strain snc1, stronger effect = lower value 0.663 | locus YBL061C, strain skt5, stronger effect = lower value 0.707 | locus YBR009C, strain hhf1, stronger effect = lower value 0.34 | locus YBR023C, strain chs3, stronger effect = lower value 0.819 | locus YBR231C, strain swc5, stronger effect = lower value 0.554 | locus YBR279W, strain paf1, stronger effect = lower value 0.527 | locus YCL011C, strain gbp2, stronger effect = lower value 0.674 | locus YCL016C, strain dcc1, stronger effect = lower value 0.614 | locus YCL029C, strain bik1, stronger effect = lower value 0.68 | locus YCL061C, strain MRC1, stronger effect = lower value 0.354 | locus YCL069W, strain vba3, stronger effect = lower value 0.384 | locus YCR088W, strain abp1, stronger effect = lower value 0.823 | locus YDL074C, strain BRE1, stronger effect = lower value 0.676 | locus YDL101C, strain DUN1, stronger effect = lower value 0.669 | locus YDL134C, strain PPH21, stronger effect = lower value 0.68 | locus YDL192W, strain arf1, stronger effect = lower value 0.893 | locus YDR101C, strain arx1, stronger effect = lower value 0.913 | locus YDR162C, strain NBP2, stronger effect = lower value 0.752 | locus YDR195W, strain ref2 0.842 | locus YDR297W, strain sur2, stronger effect = lower value 0.652 | locus YDR318W, strain mcm21, stronger effect = lower value 0.516 | locus YDR334W, strain swr1, stronger effect = lower value 0.427 | locus YDR335W, strain msn5, stronger effect = lower value 0.867 | locus YDR392W, strain spt3, stronger effect = lower value 0.131 | locus YDR502C, strain sam2, stronger effect = lower value 0.831 | locus YEL003W, strain gim4, stronger effect = lower value 0.531 | locus YEL061C, strain CIN8 (second series), stronger effect = lower value 0.257 | locus YEL061C, strain CIN8, stronger effect = lower value 0.315 | locus YER015W, strain faa2, stronger effect = lower value 0.693 | locus YER016W, strain bim1, stronger effect = lower value 0.818 | locus YER110C, stronger effect = lower value 0.799 | locus YER111C, strain swi4, stronger effect = lower value 0.423 | locus YER155C, strain BEM2 (second series), stronger effect = lower value 0.163 | locus YER155C, strain BEM2, stronger effect = lower value 0.426 | locus YER167W, strain BCK2, stronger effect = lower value 0.684 | locus YGL086W, strain mad1, stronger effect = lower value 0.458 | locus YGL227W, strain vid30, stronger effect = lower value 0.28 | locus YGL248W, strain PDE1, stronger effect = lower value 0.649 | locus YGL253W, strain hxk2, stronger effect = lower value 0.633 | locus YGR135W, strain pre9, stronger effect = lower value 0.786 | locus YGR252W, strain gcn5, stronger effect = lower value 0.755 | locus YHR013C, strain ard1, stronger effect = lower value 0.558 | locus YHR079C, strain IRE1 (second series), stronger effect = lower value 0.814 | locus YHR094C, strain hxt1, stronger effect = lower value 0.699 | locus YHR129C, strain ARP1, stronger effect = lower value 0.489 | locus YHR142W, strain chs7, stronger effect = lower value 0.195 | locus YIL066C, strain RNR3, stronger effect = lower value 0.675 | locus YIR030C, strain dcg1, stronger effect = lower value 0.879 | locus YJL092W, strain hpr5, stronger effect = lower value 0.822 | locus YJL095W, strain BCK1 (second series), stronger effect = lower value 0.488 | locus YJL115W, strain asf1, stronger effect = lower value 0.819 | locus YJL129C, strain trk1, stronger effect = lower value 0.441 | locus YJL164C, strain tpk1, stronger effect = lower value 0.438 | locus YJL166W, strain qcr8, stronger effect = lower value 0.208 | locus YJL187C, strain SWE1 (second series), stronger effect = lower value 0.822 | locus YJL187C, strain SWE1, stronger effect = lower value 0.589
0.332 (active) and 0.966 (inactive): locus YJL095W, strain BCK1, stronger effect = lower value
